In PubChem BioAssay (NCI) one finds growth data, which are given here for 38 molecules.

Compounds without any hit were thinned out: in the full panel of roughly 83,000, 20% have a hit.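 Activity criterion: percent growth below 10, measured after cells in 96-well plates were exposed to a single compound concentration for 48 hours.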 The source made the active and inactive calls.

This assay has as its system A549/ATCC NSCLC. Put plainly: NCI-60 one-dose screen, 48 h (100 = growth as untreated, 0 = no growth, -100 = all killed). The settings on record: 10 µM unless noted.
With `Cc1ccc(NC(=O)CN2CCN(c3ncnc4c3cnn4-c3ccccc3)CC2)cc1`, the growth is 89.1% (inactive). Under `COc1cc(OC)cc(C(=O)Nc2cccc(-c3cn(-c4ccc(S(N)(=O)=O)cc4)nn3)c2)c1` stands 90.9% (inactive). As to `CCN(CC)c1ccc(/C=N/Nc2nc(-c3ccc(Br)cc3)cs2)c(O)c1`, the growth was 90.5% (inactive).

On to `Cn1cc(-c2cc(N)n3nc(-c4c[nH]c5ccccc45)cc3n2)c2cc(Br)cnc21`, for which the growth is -33% (active). Under `C#C[C@]1(O)CC[C@H]2[C@@H]3CC=C4c5sc(-c6ccc(O)c(O)c6)nc5CC[C@]4(C)[C@H]3CC[C@@]21C` stands -78.6% (active); under `Cc1ccc(NCC(=O)Cn2cc(COc3ccc(C=Nc4cnc5ccccc5c4)cc3)nn2)cc1`, 103% (inactive); under `CN(C)CCOc1ccc(C(=O)C2[C@H](c3ccc(Cl)cc3)[C@@H](c3ccccc3)NC23C(=O)Nc2ccccc23)cc1` (stereo partly drawn), 48.1% (inactive). As to `CC(C)(C)OC(=O)/C=C/c1cccc2c1C(=O)NC(C)(c1cc3cc(Cl)ccc3oc1=O)N2` (stereo not drawn), the growth is 27.4% (inactive). Under `CCOC(=O)/C=C/c1cccc2c1C(=O)NC(C)(c1cc3cc(Cl)ccc3oc1=O)N2` (stereo not drawn) stands 47.2% (inactive). `N=C1N=C(SCc2nc3ccccc3[nH]2)NC(=O)/C1=C/c1ccc(Cl)cc1`: the growth is 109% (inactive). Then `CC(C)CSc1nc(NCCc2c[nH]c3ccccc23)c(C#N)c(-c2ccccc2)n1`, with 66.9% (inactive); and `COc1cc(-c2cc(-c3cccc(OCC(=O)O)c3)[nH]c(=O)c2C#N)cc(OC)c1OC`, with 100% (inactive); and `COc1ccc(C(SCCNCc2cc(N(C)C)ccn2)(c2ccccc2)c2ccccc2)cc1`, with 10.1% (inactive). For the molecule `Cc1cccc(-c2nc(Nc3ccc(C)c(S(N)(=O)=O)c3)c3ccccc3n2)c1`, the growth was 26.5% (inactive).

Consider `Cn1cc(-c2cc(N)n3nc(-c4cn(C)c5ccccc45)cc3n2)c2cc(Br)ccc21`, for which the growth is 4.06% (active). As for `CC12CC[C@@H]3[C@]4(C)COC(c5cn[nH]c5-c5cccc(Cl)c5)O[C@@H]4CC[C@@]3(C)[C@@H]1CC(C1=CCOC1=O)O2` (stereo partly drawn), the growth was 26.7% (inactive). Under `Cc1ccc(C2CC(c3ccc(S(=O)(=O)NCCNc4nc(Nc5ccc(F)cc5)nc(N(C)C)n4)cc3)=Nc3c(N)nc(N)nc3N2)cc1` (stereo not drawn) stands 68.4% (inactive). As to `O=C(NN1C(=O)/C(=C/C=C/c2ccc([N+](=O)[O-])o2)SC1=S)c1ccc(Cl)cc1`, the growth was -86.7% (active). With `COc1ccc(NC(=O)Cn2c3c(sc2=O)[C@H]2[C@@H](O)[C@@H](O)[C@H](O)[C@@H]2CS3)cc1`, the growth was 100% (inactive).

With `CC1(C)CC[C@]2(C(=O)O)CC[C@]3(C)C(=CCC4[C@@]5(C)C[C@@H](O)[C@@H]6OC(c7ccco7)OC[C@@]6(C)C5CC[C@]43C)C2C1` (stereo partly drawn), the growth is 18.3% (inactive). Then `C#CCOc1ccc(/C=N/Nc2nc(-c3ccc(Cl)cc3)cs2)cc1OC`, with 64.4% (inactive); and `CCCCCCCCOc1cccc(S(=O)(=O)Nc2ccc(C)cc2C(=O)O)c1`, with 84.2% (inactive).

For the molecule `Nc1nnc(-c2c[nH]c3ccc(Br)cc23)c(-c2c[nH]c3ncc(Br)cc23)n1`, the growth is 42.2% (inactive). Regarding `O=C(c1ccccc1)c1ccc2nc(-c3ccc(F)cc3)[nH]c2c1`, the growth was 82.2% (inactive). Then `Cn1cc(-c2cc(N)n3nc(-c4cn(C)c5ccc(Cl)cc45)cc3n2)c2ccccc21`, with 107% (inactive). Under `O=C(CSc1nc2ccccc2c(=O)[nH]1)NCCN1CCCCC1` stands 100% (inactive); under `CCCn1cc(-c2nc(Nc3ccc(C(=O)NCCCCNc4cccc5c4C(=O)N(C4CCC(=O)NC4=O)C5=O)cc3)nc3[nH]ccc23)cn1` (stereo not drawn), 21.1% (inactive). Under `CCOC(=O)C1=C(N)N(c2ccccc2)C2=C(C(=O)CC(C)(C)C2)C1c1ccccc1Cl` (stereo not drawn) stands 75.6% (inactive). With `Cc1ccc(-c2nc(C#N)c(S(=O)(=O)N3CCN(S(=O)(=O)c4ccc(Cl)cc4)CC3)o2)cc1`, the growth was 94.3% (inactive). Then `O=c1[nH]c2ccc(Cl)cc2cc1CSc1nccc(-c2ccc(Cl)cc2)n1`, with 50.1% (inactive); and `CC1(C)CC[C@]2(C(=O)O)CC[C@]3(C)C(=CCC4[C@@]5(C)C[C@@H](O)[C@@H]6OC(c7ccc(F)cc7)OC[C@@]6(C)C5CC[C@]43C)C2C1` (stereo partly drawn), with 17% (inactive); and `C=C1CC[C@@H]2[C@]3(C)COC(c4ccccc4)O[C@@H]3CC[C@@]2(C)[C@@H]1C/C=C1/C(=O)OCC1OC(C)=O` (stereo partly drawn), with 9.46% (active). Then `Cc1cccc(Nc2nc3ccccc3nc2/C=C/c2ccc(F)cc2)c1`, with 91.2% (inactive). Under `Brc1ccc(N/N=C/c2c[nH]c3ccc(Br)cc23)nc1` stands 0.0958% (active); under `C=C1CC[C@@H]2[C@]3(C)COC(c4cn[nH]c4-c4ccc(C)cc4)O[C@@H]3CC[C@@]2(C)[C@@H]1C/C=C1/C(=O)OCC1O` (stereo partly drawn), 41.5% (inactive); under `O=C(Cn1c(/C=C/c2ccccc2)nc2ccccc2c1=O)Nc1ccc(Cl)cc1`, 33.8% (inactive). On to `CC1(C)CC[C@]2(C(=O)O)CC[C@]3(C)C(=CCC4[C@@]5(C)C[C@@H](O)[C@@H]6OC(c7ccccc7Br)OC[C@@]6(C)C5CC[C@]43C)C2C1` (stereo partly drawn), for which the growth is 16.6% (inactive).

In the case of `C=C1CCC2C3(C)COC(c4ccco4)OC3CCC2(C)C1CC(Sc1ccccc1)C1=CCOC1=O` (stereo not drawn), the growth is 53.7% (inactive).
